The source of these data is PubChem BioAssay (NCATS).

A number with no mark means an inactive call. The rule behind the calls is not given here.
Potency is the fitted concentration of half-maximal effect.

The assay concerns HIV-1 nucleocapsid protein NCp7 (binding to TG oligonucleotide). Nature of the assay: HIV Nucleocapsid (AID 346).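 Note: potency is for inhibitors that block NC binding and lower polarization.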 To be noted: HIV-1 NC / fluorescein-TGTGTGTG probe, fluorescence polarization. A digest of the protocol: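 Fluorescence polarization binding of 100 nM HIV-1 NC to 10 nM fluorescein-labelled TG4xF oligonucleotide. Buffer was Hepes pH 7.5 with 250mM NaCl, 1uM ZnCl2, TCEP and 2-mercaptoethanol. Compounds were incubated 1 hr at room temperature before the read.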
In general terms: In fluorescence polarisation assays a small probe gives low polarisation when free and higher when bound to something large.
`COc1ccccc1CN1CC[C@@]2(CCCN(C(=O)c3ccncc3)C2)C1`: the Potency is greater than 20 µM.
As to `FC(F)(F)c1ccccc1-c1ccc2ncnc(NCCN3CCOCC3)c2c1`, the Potency was greater than 20 µM.
The value for `CC(C)NC(=O)N1CCCC2(CCN(C(=O)c3cccn3C)CC2)C1` was greater than 20 µM; that for `O=C(c1cnccn1)N1CCC2(CCN(Cc3ccncc3)CC2)CC1` was greater than 20 µM; that for `O=c1c(-c2ccc(Cl)cc2)nc2cnc(N3CCOCC3)nc2n1Cc1ccc(F)cc1` was greater than 20 µM.
The value for `COc1ccc(Oc2ncc3nc(C)c(=O)n(Cc4ccc(F)cc4)c3n2)cc1` was greater than 20 µM; that for `COc1cccc(-c2cncnc2NCc2cccs2)c1` was greater than 20 µM.
For `CN1CCN(c2ncncc2-c2ccoc2)CC1`, the Potency is greater than 20 µM.
As for `CCNc1ncc2nc(-c3ccccc3)c(=O)n(CCC#N)c2n1`, the figure is greater than 20 µM.
For `COCCn1c(=O)c(-c2ccc(F)cc2)nc2cnc(OCc3ccccc3)nc21`, the Potency was greater than 20 µM.
On to `Cc1noc(C)c1-c1ccc2ncnc(Nc3ccccc3)c2c1`, for which the Potency was greater than 20 µM.
Consider `Cn1cccc1C(=O)N1CCC2(CC1)CCN(c1ncccn1)CC2`, for which the Potency was greater than 20 µM.
`FC(F)(F)c1ccccc1-c1cncnc1NCCN1CCOCC1`: the Potency is greater than 20 µM.
For `COc1ccc(-c2nc3cnc(N4CCNCC4)nc3n(-c3ccc(OC)cc3)c2=O)cc1`, the Potency was greater than 20 µM.
Take `CC(C)CN1CCCC2(CCN(C(=O)c3cccc(F)c3)CC2)C1`: the Potency is greater than 20 µM.
As for `COc1ccccc1CCn1c(=O)c(-c2cn(C)c3ccccc23)nc2cncnc21`, the Potency is greater than 4 µM.
